PBM binding z-score data for seven sequences are collected here from the supplement of paper PMC6555819.

Common to all, as to assay: PBM binding z-score (relative to random genomic background probes); higher = stronger binding; sequences stand for … in GC…GCGATTGACAGCGTAGAATGAAGG
In assay [1] the test system is PPARg:RXRa DBDmut IVT, anti-RXR (DBD mutation: RXRa K156A/R161A, NR concentration 270 nM, RXRa partner concentration 90 nM). A digest of the protocol:
(§1)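 Regression normalization was applied to scanned fluorescence from custom Agilent 4×180K protein-binding microarrays. Before scanning, arrays were incubated 1 h with ligand-free nuclear receptor dimers, and binding was detected with antibodies against each partner (one per run). Binding z-scores use the random background probes as reference.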

Assay [2] deals with PPARg:RXRa IVT, anti-PPARg (NR concentration 270 nM, RXRa partner concentration 90 nM). A digest of the protocol: as §1
Assay [3] has as its system PPARg DBDmut:RXRa IVT, anti-PPARg (DBD mutation: PPARg1 K132A/R137A, NR concentration 270 nM, RXRa partner concentration 90 nM). A digest of the protocol: as §1
Assay [4] relates to PPARg DBDmut IVT, anti-PPARg (DBD mutation: PPARg1 K132A/R137A, NR concentration 270 nM). A digest of the protocol:
as §1

In assay [5] the test system is PPARg homodimer (NR concentration 180 nM). A digest of the protocol: as §1
Assay [6] concerns PXR:RXRa (NR concentration 270 nM, RXRa partner concentration 90 nM). A digest of the protocol:
as §1

The subject of assay [7] is PXR homodimer (NR concentration 270 nM). A digest of the protocol:
as §1

Assay [8] deals with RARa:RXR (NR concentration 270 nM, RXRa partner concentration 90 nM). A digest of the protocol:
as §1

Assay [9] concerns RARa homodimer (NR concentration 270 nM). A digest of the protocol: as §1
The subject of assay [10] is RARb:RXRa (NR concentration 270 nM, RXRa partner concentration 90 nM). A digest of the protocol: as §1
The subject of assay [11] is RARb homodimer (NR concentration 270 nM). A digest of the protocol: as §1
The test system of assay [12] is RARg:RXRa (NR concentration 270 nM, RXRa partner concentration 90 nM). A digest of the protocol:
as §1

The subject of assay [13] is RARg homodimer (NR concentration 270 nM). A digest of the protocol:
as §1

For assay [14], the system named is RXRa DBDmut IVT, anti-RXR (DBD mutation: RXRa K156A/R161A, NR concentration 90 nM). A digest of the protocol:
as §1

The subject of assay [15] is RXRa homodimer (NR concentration 180 nM). A digest of the protocol:
as §1

The subject of assay [16] is THRa:RXRa (NR concentration 90 nM, RXRa partner concentration 90 nM). A digest of the protocol:
as §1

Assay [17] relates to THRa homodimer (NR concentration 90 nM). A digest of the protocol: as §1
Assay [18] concerns VDR homodimer (NR concentration 270 nM). A digest of the protocol:
as §1

In the case of GCTAGTTGGTCAGTAAAGGGTCACACACCGGTCG, the PBM binding z-score in assay [1] was 0.794; in assay [2], 2.2; in assay [3], -0.362; in assay [4], -0.645; in assay [5], 2.52; in assay [6], 3.32. Moreover, the PBM binding z-score turned out to be 0.202 in assay [7]; 4.15 in [8]; 0.553 in assay [9]; 3.43 in assay [10]; 4.43 in [11]; 4.33 in [12]. For the same sequence, the PBM binding z-score amounted to 3.73 in assay [13]; 0.428 in [14]; 3.78 in [15]; 2.77 in assay [16]; 0.995 in [17]; 1.74 in assay [18].
Regarding AGTCAAAGTTCATCTAGGCAACGTAAGATATGCT, the PBM binding z-score in assay [1] is 0.192; in assay [2], 3.08; in assay [3], 1.23; in [4], 0.857; in assay [5] it was 2.59; in assay [6], 5.11. The PBM binding z-score in assay [7] turned out to be 4.94; in [8], 3.62; in [9] it was 0.925; in assay [10], 5.1; in assay [11], 3.91; in assay [12], 5.49. Besides, the PBM binding z-score was 6.04 in assay [13]; 4.78 in assay [14]; 4.97 in [15]; 2.22 in assay [16]; -0.142 in assay [17]; 4.64 in assay [18].
With ACTAGCAGGCCAAGTTTGGGTCACTCAGACAAAG, the PBM binding z-score in assay [1] was 0.651; in assay [2], 1.1; in assay [3] it was -0.577; in assay [4], -0.242; in [5], 0.405; in assay [6], 0.515. The PBM binding z-score in assay [7] was -0.504; in assay [8], 1.43; in assay [9], -0.139; in assay [10], 1.71; in [11], 2.13; in assay [12], 2.11. For the same sequence, the PBM binding z-score stood at 1.41 in assay [13]; 0.0571 in assay [14]; 0.7 in assay [15]; 2.33 in [16]; 0.94 in assay [17]; 0.117 in [18].
In the case of TCATATAGGTAAATGCTAGGTGAAAGTCCGATCT, the PBM binding z-score in assay [1] turned out to be 3.92; in assay [2] it was 2.74; in assay [3], 1.21; in assay [4], 1.03; in assay [5] it was 0.763; in assay [6], 0.713. Besides, the PBM binding z-score is 0.387 in assay [7]; 1.07 in assay [8]; 1.52 in assay [9]; 0.642 in assay [10]; 0.629 in assay [11]; 0.482 in [12]. The PBM binding z-score in [13] was 0.503; in [14], 1.42; in [15], 0.567; in assay [16], 1.39; in assay [17], 0.441; in assay [18] it was 0.42.
Consider GCGACTGGGGCAAAGCTGGTTACCATAAGGTTGG, for which the PBM binding z-score was 4.32 in assay [1]; 3.14 in assay [2]; -0.175 in assay [3]; -0.912 in assay [4]; -0.562 in assay [5]; -0.523 in assay [6]. The PBM binding z-score in assay [7] is -0.799; in assay [8] it was -0.0421; in [9], -0.562; in [10], 0.598; in [11] it was 0.208; in assay [12], 0.0391. For the same sequence, the PBM binding z-score in [13] is 0.0418; in assay [14] it was 0.0315; in [15] it was -0.0119; in assay [16], 0.398; in [17], -0.232; in assay [18], -0.208.
ACTAGTTGGTCAGCCGAGGTCACACACAATTCGG: the PBM binding z-score worked out at 1.8 in assay [1]; 3.12 in [2]; 0.481 in assay [3]; 1.14 in assay [4]; 3.29 in assay [5]; 5.43 in assay [6]. For the same sequence, the PBM binding z-score in assay [7] was 2.13; in assay [8] it was 5; in assay [9], 1.82; in [10], 3.58; in assay [11], 4.36; in assay [12] it was 4.25. Moreover, the PBM binding z-score in [13] is 4.08; in assay [14], 0.998; in assay [15], 4.34; in assay [16] it was 5; in assay [17], 4.33; in assay [18], 4.04.
Consider TCTTGTTGATCAACAGGAGGTTAAGAAAGATCGA, for which the PBM binding z-score in assay [1] is 0.718; in [2], 0.445; in [3] it was 1.15; in assay [4], 0.996; in [5], -0.401; in assay [6] it was 0.703. In addition, the PBM binding z-score in assay [7] is -0.344; in [8], 0.688; in [9], -0.505; in assay [10], 0.432; in assay [11] it was 0.286; in assay [12], 0.304. Further, the PBM binding z-score in assay [13] is 0.198; in assay [14], 0.0758; in [15], 0.644; in assay [16] it was 0.723; in [17] it was -0.731; in [18] it was -0.304.
